Assay results as given in PubChem BioAssay (NCI).
Compounds without any hit were thinned out: in the full panel of roughly 79,000, 15% have a hit. A number with no mark means an inactive call. The source made the active and inactive calls. Cut-off read from the data, not from the text of the source: active = growth inhibition above about 70%; inactive = the rest. Where a SMILES comes first, the peptide text is derived from it. [ ]: non-standard residue; d: D form. The star is where a group is joined. ξ: configuration not given here. Cbz = O=C(OCc1ccccc1)*; ξP = O=C(O)C1CCCN1

Experiments:
[1] = NCI Yeast Anticancer Drug Screen. Data for the rad50 strain (AID 155);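 note: 0% = growth of vehicle-only cultures of the same strain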; details: S. cerevisiae rad50 strain growth inhibition; at 50.0 µM; hits give high values
Method in brief: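 Readout: growth inhibition relative to vehicle-treated cultures. Compound exposure was carried out in a genetically defined yeast strain deficient in DNA damage repair.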

[2] = NCI Yeast Anticancer Drug Screen. Data for the mec2-1 strain (AID 157); details: S. cerevisiae mec2-1 strain, at 50.0 µM, hits give high values
Method in brief: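 Yeast mec2-1 mutant treated with compound. Readout: growth inhibition vs vehicle controls.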

[3] = NCI Yeast Anticancer Drug Screen. Data for the sgs1 mgt1 strain (AID 161);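 note: 0% = growth of cultures given vehicle only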; details: S. cerevisiae sgs1 mgt1 strain, at 50.0 µM, hits give high values
Method in brief: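 Genetically altered yeast, compound exposure, growth inhibition relative to vehicle.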

[4] = NCI Yeast Anticancer Drug Screen. Data for the cln2 rad14 strain (AID 165);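 note: 0% = growth equal to vehicle treated cultures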; details: S. cerevisiae cln2 rad14 strain, at 50.0 µM, hits give high values
Method in brief: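 cln2 rad14 yeast strain; compound exposure; growth inhibition read vs vehicle controls.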

[5] = NCI Yeast Anticancer Drug Screen. Data for the bub3 strain (AID 167); details: S. cerevisiae bub3 mutant strain, at 50.0 µM, hits give high values
Method in brief: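 Readout: yeast growth inhibition, expressed relative to vehicle-only wells. The test organism is a mutant strain from a panel with lesions in DNA repair or checkpoint genes.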

[6] = NCI Yeast Anticancer Drug Screen. Data for the mlh1 rad18 strain (AID 175); details: S. cerevisiae mlh1 rad18 strain growth inhibition; at 50.0 µM; hits give high values
Method in brief: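 Yeast w/ defined DNA-repair lesions; compound exposure; growth vs vehicle controls → % inhibition.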

Row | Structure (SMILES) | growth inhibition [1] | growth inhibition [2] | growth inhibition [3] | growth inhibition [4] | growth inhibition [5] | growth inhibition [6]
1 | CSc1ccc(NC(=O)c2ccc([N+](=O)[O-])cc2)cc1 | -1.1% | 5.6% | 10.3% | -13.3% | 25.9% | 3.05%
2 | Cn1c(=O)c2c(nc(C[N+]3([O-])CCOCC3)n2C)n(C)c1=O | -4.75% | -34.9% | -27.9% | 8.35% | -11.5% | -27.9%
3 | COc1cc(C=O)cc(OC)c1 | -19.3% | -49.3% | -20.4% | 12.4% | -51% | -2.25%
4 | Cc1cc(N/N=C/c2ccnc3ccccc23)c2cc3c(cc2n1)OCO3 | 43.4% | 18% | 23.4% | 27% | 31.7% | 20.9%
5 | O=C(CNC(=O)OCc1ccccc1)NCC(=O)N1CCCC1C(=O)O (stereo not drawn) (Cbz-Gly-Gly-[ξP]-OH) | -1.6% | 1.15% | -4.45% | 0.25% | -3.65% | -23.6%
6 | COc1c(-c2cccs2)oc2c(CC(=O)O)cccc2c1=O | 10.9% | -10.8% | 28.1% | 5.9% | 17.7% | -26%
7 | c1ccc2nc3ccccc3cc2c1 | 2.7% | 19.6% | 27.1% | 27.8% | 3.1% | 5.95%
8 | O=C(O)c1ccccc1SC(Sc1ccccc1C(=O)O)c1ccc(Cl)cc1 | 4.8% | -9.15% | -9% | -11.9% | -4.1% | 15.2%
9 | CO/[N+]([O-])=C\C(=O)N/C=C/C(=O)O | 19.1% | 5.85% | 7.3% | 18.7% | 23.6% | 15.2%
10 | N#CCCCNc1ccccc1 | -19.1% | -15% | -28.4% | -4.9% | -8.6% | -20.6%
11 | COc1ccc(-c2coc3cc(O)cc(O)c3c2=O)cc1 | 36.6% | 22.6% | 59.4% | 31.7% | 58.4% | 62.9%
12 | CSc1ccc(NC(=O)N(Cc2ccccc2)c2ccccc2)cc1 | 3.75% | 16.9% | 11.9% | -6.4% | 19.2% | 13.8%
13 | CCCCNC(=O)c1ccc(C(C)C)cc1 | 9.2% | -0.95% | 0.4% | -4.15% | -0.9% | -5.05%
14 | Clc1ccc(N=Cc2ccccc2)cn1 | -13.6% | 22.1% | 37% | -14.4% | 6.55% | 47.4%
15 | O=CC1CCCO1 (stereo not given) | 21.2% | -22.2% | 15.2% | 6.9% | 6.45% | 22%
16 | Cc1nc(-n2nc(-c3ccccc3)cc2-c2ccccc2)sc1C(/C=C/c1ccc([N+](=O)[O-])cc1)=N/NC(N)=S | 18.6% | 7.15% | 12.7% | -18.3% | 44.4% | 33.7%
17 | CCCCCCCCCCCCCCCCOc1ccc(Sc2ccc([N+](=O)[O-])cc2)cc1 | 44.5% | 4.2% | 35.6% | -3.9% | 13.6% | 31.6%
18 | CCCCCCCCCCCCCCCCCC(=O)Oc1c(C(C)(C)C)cc([N+](=O)[O-])c(C)c1[N+](=O)[O-] | 98.2% (active) | 99.2% (active) | 98.8% (active) | 98.9% (active) | 99.2% (active) | 98.2% (active)
19 | COc1ccc(C2S/C(=C\c3cccc(O)c3)C(=O)N2NC(=O)Cc2ccccc2)cc1 (stereo not given) | -15.3% | -34.5% | -6.2% | -46.5% | -1.2% | 10.9%
20 | CCSSC12CCCN1C(=O)C1CCCN1C2=O (stereo not given) | 49% | 40.9% | 9.4% | -40% | 20.6% | 20.4%
